# Assay results as given in PMC7862700, “An all-to-all approach to the identification of sequence-specific readers for epigenetic DNA modifications on cytosine”.
# Columns and labels:
# Test in all cases: DAPPL (digital affinity profiling via proximity ligation, sequencing); 10 mM Tris-HCl pH 7.5, 50 mM NaCl, 1 mM DTT, 4% glycerol, room temperature, 30 min; GST-TFs on glutathione beads, 16-mer random dsDNA library, 0.1% formaldehyde crosslink after washing; high values mean tight binding
# Conditions in all cases: protein: recombinant; tags: N-terminal GST; dsDNA, one strand shown
# [1] = target: T1, ELK1 (Homo sapiens, UniProt P19419 1-428)
# T1 sequence: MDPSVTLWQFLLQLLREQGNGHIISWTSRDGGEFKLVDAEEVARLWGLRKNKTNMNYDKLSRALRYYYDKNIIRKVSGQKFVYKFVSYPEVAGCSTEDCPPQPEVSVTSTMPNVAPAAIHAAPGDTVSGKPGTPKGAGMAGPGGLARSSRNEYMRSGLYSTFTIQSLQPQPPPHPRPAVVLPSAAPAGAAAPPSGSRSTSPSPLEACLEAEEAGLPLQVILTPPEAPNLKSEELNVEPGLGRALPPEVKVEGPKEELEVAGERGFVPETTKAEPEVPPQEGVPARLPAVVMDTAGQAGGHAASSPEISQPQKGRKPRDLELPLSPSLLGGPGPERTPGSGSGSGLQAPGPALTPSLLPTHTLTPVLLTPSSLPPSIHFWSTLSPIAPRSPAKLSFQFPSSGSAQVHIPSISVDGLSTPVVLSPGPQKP
# Procedure, shortened: (§1)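 Pools were built from human transcription factors expressed in yeast as GST fusions, captured on glutathione beads and DNA-barcoded, along with a tag-only sample. Incubation with 200 nmole of a 16-mer random double-stranded DNA library lasted 30 min at room temperature in Tris/NaCl/DTT/glycerol buffer, and was followed by washing, 0.1% formaldehyde crosslinking, proximity ligation, PCR amplification and Illumina NextSeq500 sequencing. Binding signal is the quotient of each hexamer's read frequency for a factor and its frequency for the tag-only sample.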
# [2] = target: T2, GABPA (Homo sapiens, UniProt Q06546 1-454)
# T2 sequence: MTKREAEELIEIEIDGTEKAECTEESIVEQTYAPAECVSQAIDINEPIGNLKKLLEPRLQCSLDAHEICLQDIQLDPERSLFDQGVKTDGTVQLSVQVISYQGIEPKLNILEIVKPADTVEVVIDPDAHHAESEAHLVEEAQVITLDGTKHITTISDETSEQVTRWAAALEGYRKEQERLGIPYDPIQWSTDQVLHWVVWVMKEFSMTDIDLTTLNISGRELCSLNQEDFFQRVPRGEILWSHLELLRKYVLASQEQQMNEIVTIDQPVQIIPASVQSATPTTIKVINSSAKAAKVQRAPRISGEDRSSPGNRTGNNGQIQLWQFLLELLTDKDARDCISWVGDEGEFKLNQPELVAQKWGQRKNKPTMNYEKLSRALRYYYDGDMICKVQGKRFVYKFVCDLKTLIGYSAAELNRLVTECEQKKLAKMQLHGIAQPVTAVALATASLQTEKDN
# Procedure, shortened: as §1
# [3] = target: T3, ERG (Homo sapiens, UniProt P11308 1-479)
# T3 sequence: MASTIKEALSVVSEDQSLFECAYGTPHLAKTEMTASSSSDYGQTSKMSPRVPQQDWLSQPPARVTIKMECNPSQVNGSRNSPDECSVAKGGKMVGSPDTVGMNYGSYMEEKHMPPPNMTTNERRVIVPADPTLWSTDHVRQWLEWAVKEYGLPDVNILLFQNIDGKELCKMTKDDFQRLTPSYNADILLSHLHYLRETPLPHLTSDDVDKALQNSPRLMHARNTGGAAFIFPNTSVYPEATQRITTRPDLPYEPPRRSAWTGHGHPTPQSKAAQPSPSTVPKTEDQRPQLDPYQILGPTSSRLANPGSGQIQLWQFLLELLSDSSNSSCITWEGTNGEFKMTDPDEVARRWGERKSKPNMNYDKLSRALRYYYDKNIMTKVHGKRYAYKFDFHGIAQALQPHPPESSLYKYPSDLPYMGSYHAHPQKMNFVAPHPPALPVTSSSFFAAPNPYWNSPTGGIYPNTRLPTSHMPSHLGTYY
# Procedure, shortened: as §1
# [4] = target: ELF1 (Homo sapiens, UniProt P32519 1-619)
# Procedure, shortened: as §1
# [5] = target: T4, EHF (Homo sapiens, UniProt Q9NZC4 1-300)
# T4 sequence: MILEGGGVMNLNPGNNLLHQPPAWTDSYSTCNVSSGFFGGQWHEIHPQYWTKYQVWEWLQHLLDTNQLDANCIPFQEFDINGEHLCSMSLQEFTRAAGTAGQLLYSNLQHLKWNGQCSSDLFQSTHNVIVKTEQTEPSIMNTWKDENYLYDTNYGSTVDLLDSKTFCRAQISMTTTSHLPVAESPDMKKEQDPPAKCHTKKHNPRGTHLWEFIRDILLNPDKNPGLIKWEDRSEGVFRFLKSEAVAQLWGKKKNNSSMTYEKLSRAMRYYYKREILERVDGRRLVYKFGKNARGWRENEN
# Procedure, shortened: as §1
# [6] = target: T5, FEV (Homo sapiens, UniProt Q99581 1-238)
# T5 sequence: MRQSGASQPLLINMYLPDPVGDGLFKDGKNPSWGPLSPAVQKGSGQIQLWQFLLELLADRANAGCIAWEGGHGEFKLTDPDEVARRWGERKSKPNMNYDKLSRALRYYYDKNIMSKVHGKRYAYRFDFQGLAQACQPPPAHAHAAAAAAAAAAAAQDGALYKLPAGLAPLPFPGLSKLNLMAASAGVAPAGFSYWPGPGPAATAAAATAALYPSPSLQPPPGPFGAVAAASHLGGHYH
# Procedure, shortened: as §1
# [7] = target: ETV5 (Homo sapiens, UniProt P41161 1-510)
# Procedure, shortened: as §1
# [8] = target: ELF4 (Homo sapiens, UniProt Q99607 1-663)
# Procedure, shortened: as §1
# [9] = target: T6, ELK4 (Homo sapiens, UniProt P28324-2 1-405)
# T6 sequence: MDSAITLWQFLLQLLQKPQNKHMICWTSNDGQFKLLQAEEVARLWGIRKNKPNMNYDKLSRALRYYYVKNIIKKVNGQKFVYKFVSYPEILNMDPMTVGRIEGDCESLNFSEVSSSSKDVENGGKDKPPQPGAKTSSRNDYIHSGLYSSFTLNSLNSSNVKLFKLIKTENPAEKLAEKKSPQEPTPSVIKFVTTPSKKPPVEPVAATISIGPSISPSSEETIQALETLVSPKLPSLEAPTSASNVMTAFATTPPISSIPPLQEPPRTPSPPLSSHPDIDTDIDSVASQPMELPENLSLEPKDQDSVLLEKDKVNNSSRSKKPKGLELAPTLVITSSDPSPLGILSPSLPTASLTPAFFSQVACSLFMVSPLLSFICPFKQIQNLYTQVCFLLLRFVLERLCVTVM
# Procedure, shortened: as §1
# [10] = target: T7, ETV2 (Homo sapiens, UniProt O00321 1-342)
# T7 sequence: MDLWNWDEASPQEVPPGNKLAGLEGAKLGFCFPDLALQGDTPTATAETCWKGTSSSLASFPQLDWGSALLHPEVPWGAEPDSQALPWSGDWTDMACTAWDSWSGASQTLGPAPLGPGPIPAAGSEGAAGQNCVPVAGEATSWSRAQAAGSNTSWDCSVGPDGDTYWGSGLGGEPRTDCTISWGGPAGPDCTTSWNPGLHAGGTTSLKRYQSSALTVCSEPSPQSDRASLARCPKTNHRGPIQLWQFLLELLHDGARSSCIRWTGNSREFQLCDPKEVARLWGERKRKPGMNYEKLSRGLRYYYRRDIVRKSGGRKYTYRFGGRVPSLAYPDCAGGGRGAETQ
# Procedure, shortened: as §1
# [11] = target: ETV1 (Homo sapiens, UniProt P50549 1-477)
# Procedure, shortened: as §1
# [12] = target: T8, ERF (Homo sapiens, UniProt P50548 1-548)
# T8 sequence: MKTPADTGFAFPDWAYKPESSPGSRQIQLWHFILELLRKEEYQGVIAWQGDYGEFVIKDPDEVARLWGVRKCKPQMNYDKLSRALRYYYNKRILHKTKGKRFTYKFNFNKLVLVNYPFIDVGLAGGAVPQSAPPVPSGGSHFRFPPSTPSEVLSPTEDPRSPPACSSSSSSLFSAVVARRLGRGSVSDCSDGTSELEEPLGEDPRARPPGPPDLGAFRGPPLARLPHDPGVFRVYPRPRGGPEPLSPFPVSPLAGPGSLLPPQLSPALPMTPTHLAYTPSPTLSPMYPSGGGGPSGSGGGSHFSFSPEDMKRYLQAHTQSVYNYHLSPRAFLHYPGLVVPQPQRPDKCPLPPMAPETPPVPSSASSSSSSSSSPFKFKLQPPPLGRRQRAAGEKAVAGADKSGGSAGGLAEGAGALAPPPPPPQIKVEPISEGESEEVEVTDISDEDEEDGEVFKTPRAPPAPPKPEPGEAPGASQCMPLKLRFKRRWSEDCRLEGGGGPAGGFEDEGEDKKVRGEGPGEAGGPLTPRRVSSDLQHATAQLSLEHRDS
# Procedure, shortened: as §1
# [13] = target: T9, ETV3L (Homo sapiens, UniProt Q6ZN32 1-361)
# T9 sequence: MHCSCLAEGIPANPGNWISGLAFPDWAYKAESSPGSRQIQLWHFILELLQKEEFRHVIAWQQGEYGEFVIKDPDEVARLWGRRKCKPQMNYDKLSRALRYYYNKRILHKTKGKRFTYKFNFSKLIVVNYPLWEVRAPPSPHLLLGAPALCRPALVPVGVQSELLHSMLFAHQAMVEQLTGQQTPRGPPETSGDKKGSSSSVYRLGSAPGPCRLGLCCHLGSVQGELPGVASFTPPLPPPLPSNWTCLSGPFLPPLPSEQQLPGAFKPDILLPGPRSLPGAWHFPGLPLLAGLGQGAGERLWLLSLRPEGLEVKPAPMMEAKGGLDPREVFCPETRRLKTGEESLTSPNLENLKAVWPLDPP
# Procedure, shortened: as §1
# [14] = target: T10, ETS2 (Homo sapiens, UniProt P15036 1-469)
# T10 sequence: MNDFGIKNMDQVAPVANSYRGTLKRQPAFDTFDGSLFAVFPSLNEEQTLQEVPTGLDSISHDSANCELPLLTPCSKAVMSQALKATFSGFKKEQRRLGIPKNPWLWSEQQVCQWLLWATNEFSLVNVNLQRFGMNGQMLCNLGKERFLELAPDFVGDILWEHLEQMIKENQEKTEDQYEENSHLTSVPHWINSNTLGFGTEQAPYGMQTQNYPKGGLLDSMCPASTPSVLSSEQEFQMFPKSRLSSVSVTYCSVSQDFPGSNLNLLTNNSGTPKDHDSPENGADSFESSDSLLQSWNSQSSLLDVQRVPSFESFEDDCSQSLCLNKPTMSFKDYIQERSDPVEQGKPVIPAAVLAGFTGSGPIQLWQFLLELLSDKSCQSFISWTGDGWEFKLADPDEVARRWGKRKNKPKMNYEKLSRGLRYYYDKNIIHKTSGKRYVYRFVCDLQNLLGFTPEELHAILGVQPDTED
# Procedure, shortened: as §1
# [15] = target: T11, SPDEF (Homo sapiens, UniProt O95238 1-335)
# T11 sequence: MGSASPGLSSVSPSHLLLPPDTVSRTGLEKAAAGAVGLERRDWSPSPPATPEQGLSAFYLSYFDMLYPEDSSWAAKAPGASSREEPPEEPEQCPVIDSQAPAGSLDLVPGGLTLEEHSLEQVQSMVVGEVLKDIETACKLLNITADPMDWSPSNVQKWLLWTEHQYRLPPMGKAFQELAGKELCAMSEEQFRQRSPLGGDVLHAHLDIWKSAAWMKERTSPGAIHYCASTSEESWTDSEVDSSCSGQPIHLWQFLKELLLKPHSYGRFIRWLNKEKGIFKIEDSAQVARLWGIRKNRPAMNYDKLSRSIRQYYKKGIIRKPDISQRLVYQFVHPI
# Procedure, shortened: as §1
# [16] = target: T12, ETV7 (Homo sapiens, UniProt Q9Y603 1-341)
# T12 sequence: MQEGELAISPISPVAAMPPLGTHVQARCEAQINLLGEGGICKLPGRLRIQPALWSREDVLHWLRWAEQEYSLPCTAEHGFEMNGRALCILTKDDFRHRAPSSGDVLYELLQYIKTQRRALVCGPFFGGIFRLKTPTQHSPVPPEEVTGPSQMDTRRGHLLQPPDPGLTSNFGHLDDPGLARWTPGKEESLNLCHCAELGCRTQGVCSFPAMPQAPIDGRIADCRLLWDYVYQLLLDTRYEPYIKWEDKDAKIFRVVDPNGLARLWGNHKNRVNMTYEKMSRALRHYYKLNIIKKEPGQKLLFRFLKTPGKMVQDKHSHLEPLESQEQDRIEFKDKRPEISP
# Procedure, shortened: as §1
# [17] = target: T13, ETV3 (Homo sapiens, UniProt P41162-2 1-143)
# T13 sequence: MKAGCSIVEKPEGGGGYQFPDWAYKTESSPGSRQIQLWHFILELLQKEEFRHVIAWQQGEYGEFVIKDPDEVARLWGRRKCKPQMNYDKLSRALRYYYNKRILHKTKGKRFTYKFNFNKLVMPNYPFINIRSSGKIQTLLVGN
# Procedure, shortened: as §1
# [18] = target: ETV6 (Homo sapiens, UniProt P41212 1-452)
# Procedure, shortened: as §1
# ELF1, sequence (P32519 whole entry): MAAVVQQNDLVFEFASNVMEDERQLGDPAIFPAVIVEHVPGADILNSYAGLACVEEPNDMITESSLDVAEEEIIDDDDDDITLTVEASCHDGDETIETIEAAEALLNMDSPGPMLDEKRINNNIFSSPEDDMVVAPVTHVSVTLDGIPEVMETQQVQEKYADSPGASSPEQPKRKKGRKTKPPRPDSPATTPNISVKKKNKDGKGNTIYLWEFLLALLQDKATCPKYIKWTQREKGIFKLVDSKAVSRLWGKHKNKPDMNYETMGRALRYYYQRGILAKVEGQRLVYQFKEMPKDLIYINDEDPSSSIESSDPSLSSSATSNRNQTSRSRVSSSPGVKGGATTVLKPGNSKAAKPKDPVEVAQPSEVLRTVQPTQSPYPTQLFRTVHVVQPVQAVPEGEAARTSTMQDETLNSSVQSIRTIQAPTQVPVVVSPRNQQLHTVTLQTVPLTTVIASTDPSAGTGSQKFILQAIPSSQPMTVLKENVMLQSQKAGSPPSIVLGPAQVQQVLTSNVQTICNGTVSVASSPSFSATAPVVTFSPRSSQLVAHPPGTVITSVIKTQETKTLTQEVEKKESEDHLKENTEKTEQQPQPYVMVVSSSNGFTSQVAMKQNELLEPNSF
# ETV1, sequence (P50549 whole entry): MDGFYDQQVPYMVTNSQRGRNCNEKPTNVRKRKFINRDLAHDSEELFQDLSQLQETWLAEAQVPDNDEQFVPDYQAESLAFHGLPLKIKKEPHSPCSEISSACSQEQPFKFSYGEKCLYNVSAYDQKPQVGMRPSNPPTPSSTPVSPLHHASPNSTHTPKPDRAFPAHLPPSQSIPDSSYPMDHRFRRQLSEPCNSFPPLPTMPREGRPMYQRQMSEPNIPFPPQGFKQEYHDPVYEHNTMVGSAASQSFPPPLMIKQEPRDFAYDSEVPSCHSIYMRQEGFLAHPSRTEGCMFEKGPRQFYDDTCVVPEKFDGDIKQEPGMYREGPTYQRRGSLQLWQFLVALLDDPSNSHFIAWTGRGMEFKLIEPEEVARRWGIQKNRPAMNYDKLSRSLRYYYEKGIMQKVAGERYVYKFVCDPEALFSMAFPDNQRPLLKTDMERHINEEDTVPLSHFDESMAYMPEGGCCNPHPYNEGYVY
# ETV6, sequence (P41212 whole entry): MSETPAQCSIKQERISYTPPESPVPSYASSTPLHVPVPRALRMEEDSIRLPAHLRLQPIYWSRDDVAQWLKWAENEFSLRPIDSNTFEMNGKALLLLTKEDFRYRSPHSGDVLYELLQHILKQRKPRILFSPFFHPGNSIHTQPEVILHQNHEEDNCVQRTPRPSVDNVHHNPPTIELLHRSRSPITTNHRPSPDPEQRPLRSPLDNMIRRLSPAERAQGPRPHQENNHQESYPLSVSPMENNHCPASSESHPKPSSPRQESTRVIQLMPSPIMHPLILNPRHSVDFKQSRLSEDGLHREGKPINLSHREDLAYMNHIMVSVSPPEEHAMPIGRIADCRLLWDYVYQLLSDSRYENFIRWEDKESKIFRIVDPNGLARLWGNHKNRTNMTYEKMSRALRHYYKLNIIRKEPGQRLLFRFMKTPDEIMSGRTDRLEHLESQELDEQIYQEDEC
# ELF4, sequence (Q99607 whole entry): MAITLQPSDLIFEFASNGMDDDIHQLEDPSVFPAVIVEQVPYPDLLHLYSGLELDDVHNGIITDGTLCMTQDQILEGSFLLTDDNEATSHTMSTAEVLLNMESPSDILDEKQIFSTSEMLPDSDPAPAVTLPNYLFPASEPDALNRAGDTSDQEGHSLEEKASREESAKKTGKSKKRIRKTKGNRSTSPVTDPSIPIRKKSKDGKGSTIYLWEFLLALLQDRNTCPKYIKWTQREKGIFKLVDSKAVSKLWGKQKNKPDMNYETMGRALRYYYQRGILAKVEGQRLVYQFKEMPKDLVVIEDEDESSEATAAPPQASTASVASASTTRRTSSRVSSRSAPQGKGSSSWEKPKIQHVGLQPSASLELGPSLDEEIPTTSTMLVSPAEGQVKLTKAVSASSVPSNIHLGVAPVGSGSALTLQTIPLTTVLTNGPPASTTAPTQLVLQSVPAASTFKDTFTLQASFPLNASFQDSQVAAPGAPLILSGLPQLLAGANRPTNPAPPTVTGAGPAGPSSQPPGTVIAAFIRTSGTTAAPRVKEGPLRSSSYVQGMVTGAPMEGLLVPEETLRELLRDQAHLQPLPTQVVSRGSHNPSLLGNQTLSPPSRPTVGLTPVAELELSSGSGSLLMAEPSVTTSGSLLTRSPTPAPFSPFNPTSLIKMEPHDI
# ETV5, sequence (P41161 whole entry): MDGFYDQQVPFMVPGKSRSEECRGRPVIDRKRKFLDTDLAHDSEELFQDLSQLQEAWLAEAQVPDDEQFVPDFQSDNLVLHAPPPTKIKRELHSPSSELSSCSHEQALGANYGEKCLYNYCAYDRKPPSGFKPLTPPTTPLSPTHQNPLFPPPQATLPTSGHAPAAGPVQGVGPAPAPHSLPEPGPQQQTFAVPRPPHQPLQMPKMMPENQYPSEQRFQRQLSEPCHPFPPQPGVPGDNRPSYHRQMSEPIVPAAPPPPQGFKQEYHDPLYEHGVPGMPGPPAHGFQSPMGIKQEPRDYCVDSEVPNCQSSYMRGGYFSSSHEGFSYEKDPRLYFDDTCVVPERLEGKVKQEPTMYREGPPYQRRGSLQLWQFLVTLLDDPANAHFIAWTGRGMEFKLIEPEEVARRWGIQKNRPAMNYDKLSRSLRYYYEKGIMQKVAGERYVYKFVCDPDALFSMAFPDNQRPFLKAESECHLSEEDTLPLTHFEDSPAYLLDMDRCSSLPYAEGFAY
sequence,measurement,setting,value
AAGGGC,binding signal,[1],"1.02 fold enrichment (6-mer frequency, TF over GST control)"
same,binding signal,[2],"1.1 fold enrichment (6-mer frequency, TF over GST control)"
same,binding signal,[3],"1.06 fold enrichment (6-mer frequency, TF over GST control)"
same,binding signal,[4],"1.06 fold enrichment (6-mer frequency, TF over GST control)"
same,binding signal,[5],"1.01 fold enrichment (6-mer frequency, TF over GST control)"
same,binding signal,[6],"1.02 fold enrichment (6-mer frequency, TF over GST control)"
same,binding signal,[7],"1.06 fold enrichment (6-mer frequency, TF over GST control)"
same,binding signal,[8],"1.01 fold enrichment (6-mer frequency, TF over GST control)"
same,binding signal,[9],"1.13 fold enrichment (6-mer frequency, TF over GST control)"
same,binding signal,[10],"1.06 fold enrichment (6-mer frequency, TF over GST control)"
same,binding signal,[11],"1.05 fold enrichment (6-mer frequency, TF over GST control)"
same,binding signal,[12],"1.06 fold enrichment (6-mer frequency, TF over GST control)"
same,binding signal,[13],"1.05 fold enrichment (6-mer frequency, TF over GST control)"
same,binding signal,[14],"1.1 fold enrichment (6-mer frequency, TF over GST control)"
same,binding signal,[15],"1.07 fold enrichment (6-mer frequency, TF over GST control)"
same,binding signal,[16],"1.05 fold enrichment (6-mer frequency, TF over GST control)"
same,binding signal,[17],"1.07 fold enrichment (6-mer frequency, TF over GST control)"
same,binding signal,[18],"1.04 fold enrichment (6-mer frequency, TF over GST control)"
